16 compounds from PubChem BioAssay (NCI) can be followed below.

Among the test systems are BT-549 breast; MDA-MB-435 melanoma; SW-620 colon; HCT-116 colon; HCC-2998 colon; KM12 colon; MCF7 breast.
What all share (assay): NCI-60 one-dose screen, 48 h (100 = growth as untreated, 0 = no growth, -100 = all killed)
The subject of a further assay is T-47D breast. Particulars: 10 µM unless noted.

Where “and” joins values, the source holds several entries; their conditions need not be identical. Identical values can stand only once. This is part of a sample that, as a whole, favours compounds with a hit. Of some 83,000 tested, about 20% had one in any assay.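 For each line, cells grew in 96-well plates with the test compound present at a single concentration for 48 hours.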 A number with no mark means an inactive call. Calls of active or inactive are those of the source. The calls were made as follows: active = growth percent below 10; inactive = the rest.

Regarding `O=S(=O)(O)c1ccc(N=Nc2ccc(N=Nc3cccc4ccccc34)c(S(=O)(=O)O)c2)cc1`, the growth in the assay on T-47D breast is 81.3%; in the assay on BT-549 breast (10 µM unless noted), 108%; in the assay on MDA-MB-435 melanoma (10 µM unless noted), 108%; in the assay with SW-620 colon (10 µM unless noted) it was 96.2%; in the assay with HCT-116 colon (10 µM unless noted) it was 102%; in the assay on HCC-2998 colon (10 µM unless noted), 108%. For the same compound, the growth in the assay on KM12 colon (10 µM unless noted) is 104%.
Turning to `[Cu+].[NH-][C@H]1C[N-]C(=O)[C@H]([C@H]2CCN=C(N)N2)[N-]C(=O)/C(=C\NC(N)=O)[N-]C(=O)[C@H](CNC(=O)C[C@@H](N)CCCN)[N-]C(=O)[C@H](CO)[N-]C1=O`, the growth in the assay with T-47D breast was 89.5%; with BT-549 breast (10 µM unless noted), 104%; in the assay with MDA-MB-435 melanoma (10 µM unless noted), 94.3%; with SW-620 colon (10 µM unless noted) it was 91.7%; in the assay on HCT-116 colon (10 µM unless noted) it was 97.4%; in the assay with HCC-2998 colon (10 µM unless noted), 110%. Moreover, the growth with KM12 colon (10 µM unless noted) is 101%.
For `N#Cc1c(-c2cccc(F)c2)cc(-c2cccnc2)[nH]c1=O`, the growth with T-47D breast is 93.4%; in the assay on BT-549 breast (10 µM unless noted), 98.3%; in the assay with MDA-MB-435 melanoma (10 µM unless noted), 100%; in the assay with SW-620 colon (10 µM unless noted), 110%; in the assay with HCT-116 colon (10 µM unless noted), 103%; with HCC-2998 colon (10 µM unless noted) it was 112%. The growth with KM12 colon (10 µM unless noted) is 103%.
`COc1cc(NC2CCCCC2O)c2nc(-c3ccc(Cl)cc3)ccc2c1` (stereo not given): the growth in the assay on T-47D breast was 78.5% and 86.5%; with BT-549 breast (10 µM unless noted), 108% and 97.5%; with MDA-MB-435 melanoma (10 µM unless noted), 68.4% and 86.5%; in the assay on SW-620 colon (10 µM unless noted), 78.9% and 86.7%; with MCF7 breast (10 µM unless noted), 51.8% and 59.4%; in the assay with HCT-116 colon (10 µM unless noted), 69.6% and 77.2%. Further, the growth in the assay with HCC-2998 colon (10 µM unless noted) was 91.8% and 93%; in the assay on KM12 colon (10 µM unless noted), 54.9% and 68.3%.
`O=C(CN1C(=O)S/C(=C\C(Cl)=C\c2ccccc2)C1=O)NC1C=CS(=O)(=O)C1` (stereo not given): the growth in the assay with BT-549 breast (10 µM unless noted) was 2.33% (active); with MDA-MB-435 melanoma (10 µM unless noted), -31.4% (active); in the assay with SW-620 colon (10 µM unless noted) it was -36.4% (active); with MCF7 breast (10 µM unless noted), 11.1%; with HCT-116 colon (10 µM unless noted) it was -62.3% (active); in the assay on HCC-2998 colon (10 µM unless noted), 65.6%. Moreover, in the assay on KM12 colon (10 µM unless noted), the growth was 16.4%.
In the case of `COc1ccc(C/C(C)=C(/c2ccc(OCCN3CCCC3)cc2)c2ccc(OC(=O)NCc3ccccc3)cc2)cc1`, the growth with BT-549 breast (10 µM unless noted) was 82.5%; with MDA-MB-435 melanoma (10 µM unless noted), 73%; in the assay with SW-620 colon (10 µM unless noted), 95.3%; in the assay with MCF7 breast (10 µM unless noted), 30.7%; in the assay with HCT-116 colon (10 µM unless noted), 39.6%; in the assay on HCC-2998 colon (10 µM unless noted) it was 87.8%. Also, the growth in the assay with KM12 colon (10 µM unless noted) is 90.7%.
On to `[2H]C([2H])([2H])Oc1cccc(/C=C/C(=O)/C=C(/C=C/c2cccc(OC([2H])([2H])[2H])c2OC([2H])([2H])[2H])OB(F)F)c1OC([2H])([2H])[2H]`, for which the growth in the assay on BT-549 breast (10 µM unless noted) is 86.2%; in the assay with MDA-MB-435 melanoma (10 µM unless noted), 57%; in the assay on SW-620 colon (10 µM unless noted), 46.7%; in the assay with MCF7 breast (10 µM unless noted) it was 26.2%; with HCT-116 colon (10 µM unless noted), 41.5%; in the assay with HCC-2998 colon (10 µM unless noted), 122%. Moreover, the growth in the assay on KM12 colon (10 µM unless noted) is 92.2%.
Turning to `CONC1=Nc2cc(NC(N)=NCc3ccccc3)c(N(C)C3CCCCC3)cc2OC1`, the growth in the assay with BT-549 breast (10 µM unless noted) is 92%; in the assay on MDA-MB-435 melanoma (10 µM unless noted) it was 73%; with SW-620 colon (10 µM unless noted), 75%; in the assay with MCF7 breast (10 µM unless noted), 36.1%; in the assay with HCT-116 colon (10 µM unless noted) it was 45.8%; in the assay on HCC-2998 colon (10 µM unless noted) it was 22.1%. Moreover, the growth with KM12 colon (10 µM unless noted) is 61.5%.
In the case of `CCNC(=S)n1nc(SC)c(C(=O)OCC)c1N`, the growth is 95.3% in the assay with BT-549 breast (10 µM unless noted); 104% in the assay on MDA-MB-435 melanoma (10 µM unless noted); 102% with SW-620 colon (10 µM unless noted); 92% in the assay with MCF7 breast (10 µM unless noted); 96.1% with HCT-116 colon (10 µM unless noted); 116% with HCC-2998 colon (10 µM unless noted). Further, in the assay on KM12 colon (10 µM unless noted), the growth is 97.5%.
`N#CC1C(=O)c2ccccc2C1c1ccccc1` (stereo not given): the growth is 107% in the assay on BT-549 breast (10 µM unless noted); 104% and 102% in the assay on MDA-MB-435 melanoma (10 µM unless noted); 121% and 104% with SW-620 colon (10 µM unless noted); 102% and 99.5% in the assay with MCF7 breast (10 µM unless noted); 105% and 101% with HCT-116 colon (10 µM unless noted); 111% and 115% with HCC-2998 colon (10 µM unless noted). Moreover, the growth with KM12 colon (10 µM unless noted) was 109% and 102%.
Consider `C=C[C@]1(C)C=C2CC[C@@H]3C(C)(C)C(=O)CC[C@@]3(C)[C@@H]2CC1`, for which the growth was 126% with BT-549 breast (10 µM unless noted); 101% with MDA-MB-435 melanoma (10 µM unless noted); 105% in the assay with SW-620 colon (10 µM unless noted); 101% in the assay on MCF7 breast (10 µM unless noted); 103% in the assay on HCT-116 colon (10 µM unless noted); 107% with HCC-2998 colon (10 µM unless noted). Moreover, in the assay on KM12 colon (10 µM unless noted), the growth is 98.6%.
For the compound `O=C(CCl)N(O)c1ccc(/C=C/c2ccccc2)cc1`, the growth was 73.5% and 62.4% in the assay on BT-549 breast (10 µM unless noted); 97.2% and 90% in the assay on MDA-MB-435 melanoma (10 µM unless noted); 74.3% and 53.5% in the assay with SW-620 colon (10 µM unless noted); 49.2% and 42.5% in the assay with MCF7 breast (10 µM unless noted); 69.1% and 51.7% in the assay with HCT-116 colon (10 µM unless noted); 75.7% and 89.3% in the assay on HCC-2998 colon (10 µM unless noted). Further, in the assay with KM12 colon (10 µM unless noted), the growth was 102% and 91.6%.
Turning to `CC[C@@H]1NC(=O)[C@H]([C@H](O)[C@H](C)C/C=C/c2ccc(CN3C(=O)C(C)=C(C)C3=O)cc2)N(C)C(=O)[C@H](C(C)C)N(C)C(=O)[C@H](CC(C)C)N(C)C(=O)[C@H](CC(C)C)N(C)C(=O)[C@@H](C)NC(=O)[C@H](C)NC(=O)[C@H](CC(C)C)N(C)C(=O)[C@H](C(C)C)NC(=O)[C@H](CC(C)C)N(C)C(=O)CN(C)C1=O`, the growth is 82.4% with BT-549 breast (10 µM unless noted); 82.7% in the assay with MDA-MB-435 melanoma (10 µM unless noted); 97.7% in the assay with SW-620 colon (10 µM unless noted); 50.9% in the assay on MCF7 breast (10 µM unless noted); 54.8% with HCT-116 colon (10 µM unless noted); 87.2% in the assay on HCC-2998 colon (10 µM unless noted). For the same compound, the growth in the assay with KM12 colon (10 µM unless noted) was 78.7%.
Consider `C#CCOc1cccc(Nc2ncc3ncn(C4CCN(C(=O)CCl)C4)c3n2)c1` (stereo not given), for which the growth with BT-549 breast (10 µM unless noted) is 29.3% [6.25 µM]; with MDA-MB-435 melanoma (10 µM unless noted), 35.2% [6.25 µM]; in the assay on SW-620 colon (10 µM unless noted), -41.4% [6.25 µM] (active); with MCF7 breast (10 µM unless noted), 8.03% [6.25 µM] (active); in the assay on HCT-116 colon (10 µM unless noted), 0.194% [6.25 µM] (active); in the assay on HCC-2998 colon (10 µM unless noted), 74.9% [6.25 µM]. Also, in the assay with KM12 colon (10 µM unless noted), the growth is 87.5% [6.25 µM].
On to `COc1cc(NS(=O)(=O)C(C)C)cc(-c2cc(-c3ccc(N4CCNCC4)cc3)cnc2N)c1`, for which the growth with BT-549 breast (10 µM unless noted) is 78.4%; with MDA-MB-435 melanoma (10 µM unless noted), 92.5%; in the assay with SW-620 colon (10 µM unless noted), 82%; in the assay with MCF7 breast (10 µM unless noted) it was 81.2%; with HCT-116 colon (10 µM unless noted), 14.2%; in the assay with HCC-2998 colon (10 µM unless noted) it was 80.5%. Also, the growth with KM12 colon (10 µM unless noted) is 48.3%.
As for `CC(=O)/C=C/c1ccc(OCc2ccc(C(C)(C)C)cc2)cc1`, the growth in the assay on BT-549 breast (10 µM) was 103%; with BT-549 breast (100 µM) it was 21.3%; with MDA-MB-435 melanoma (10 µM) it was 78.4%; in the assay with MDA-MB-435 melanoma (100 µM) it was 39.5%; in the assay on SW-620 colon (10 µM) it was 72.1%; with SW-620 colon (100 µM) it was 38.6%. Also, the growth with MCF7 breast (10 µM) was 66.6%; in the assay with MCF7 breast (100 µM), 41.8%; with HCT-116 colon (10 µM), 68.9%; in the assay on HCT-116 colon (100 µM), 25.3%; with HCC-2998 colon (10 µM) it was 92.1%; with HCC-2998 colon (100 µM) it was 86.8%. Besides, the growth was 82.9% in the assay with KM12 colon (10 µM) and 32.1% in the assay on KM12 colon (100 µM).
